In assay [1] the test system is DLD1. Description: cell viability (CellTiter-Glo) relative to plate median (fraction of plate median); higher = more viable cells. The conditions noted are these: 5 µM; treatment time 24 h; reporter: 7TFP. Summed up:
(§1)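 Stable lentiviral TCF/Wnt firefly luciferase reporters (7TFP or TCF4/Wnt) were present in the colorectal cancer cell lines used. These cells received library compounds at a final 5 µM for 24 h, and parallel plates were read for firefly luciferase or CellTiterGlo luminescence. Each well was normalised to the plate median, and the value reported is the mean of two independent replicates.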
In general terms: In ATP-based viability assays light output follows the ATP content of the culture.

The subject of the next assay is HCT116. Described as above. The conditions noted are these: 5 µM; treatment time 24 h; reporter: TCF4/Wnt. Summed up: as §1
Assay [2] deals with SW480. Described as above. Conditions: 5 µM; treatment time 24 h; reporter: 7TFP. Summed up: as §1
Assay [3] relates to DLD1. Put plainly: TCF/Wnt firefly luciferase reporter signal relative to plate median (fraction of plate median); higher = higher Wnt reporter signal. Conditions: 5 µM; treatment time 24 h; reporter: 7TFP. Summed up:
as §1
A general note: In a reporter assay the amount or activity of a reporter protein is the signal.

Assay [4] concerns SW480. The description is as above. Conditions: 5 µM; treatment time 24 h; reporter: 7TFP. In outline: as §1

± gives the standard deviation of the averaged measurements.

Turning to `O.O.O.O.O=C([O-])CC(O)(CC(=O)[O-])C(=O)[O-].[Li+].[Li+].[Li+]`, the figures for the cell viability with DLD1 [1], with HCT116 and in the assay on SW480 [2] were 0.955 ± 0.11, 0.852 ± 0.086 and 0.966 ± 0.0028, respectively. Moreover, the “TCF/Wnt firefly luciferase reporter signal” value with DLD1 [3] was determined as 0.844 ± 0.012; with SW480 [4] it was 0.725 ± 0.14.

`NC(=O)N1c2ccccc2CC(=O)c2ccccc21`: the cell viability came out at 0.9 ± 0.09 in the assay on DLD1 [1], 0.847 ± 0.09 in the assay on HCT116 and 1.03 ± 0.014 in the assay with SW480 [2]. Also, the “TCF/Wnt firefly luciferase reporter signal” value was 1.06 in the assay on DLD1 [3] and 1.1 ± 0.14 in the assay with SW480 [4].

On to `NC(=O)N/N=C/c1ccc([N+](=O)[O-])o1`, for which the values for the cell viability in the assay with DLD1 [1], with HCT116 and in the assay on SW480 [2] were 0.894 ± 0.04, 0.827 ± 0.13 and 0.9805 ± 0.0064, respectively. Besides, the “TCF/Wnt firefly luciferase reporter signal” value with DLD1 [3] was determined as 0.973 ± 0.11; in the assay with SW480 [4], 1.08 ± 0.028.

For `C[C@@H]1NC(=O)[C@H](Cc2ccccc2)NC1=O` [cyclo(alanylphenylalanyl)], the cell viability in the assay on DLD1 [1] worked out at 1 ± 0.053; in the assay with HCT116 it was 0.997 ± 0.17; in the assay on SW480 [2] it was 0.96 ± 0.025. Further, the “TCF/Wnt firefly luciferase reporter signal” value is 0.987 ± 0.12 in the assay with DLD1 [3] and 1.04 ± 0.014 in the assay with SW480 [4].

As to `c1ccc2[nH]c(-c3cscn3)nc2c1`, the cell viability in the assay on DLD1 [1] worked out at 1.02 ± 0.021; with HCT116, 1.17 ± 0.035; with SW480 [2], 1.02. Besides, the “TCF/Wnt firefly luciferase reporter signal” value is 1.32 ± 0.16 in the assay on DLD1 [3] and 1.18 ± 0.028 in the assay on SW480 [4].

`CC(=O)Oc1c(-c2ccccc2)oc2c(CC=C(C)C)c3c(c(OC(C)=O)c2c1=O)C=CC(C)(C)O3`: the cell viability with DLD1 [1] is 1.05 ± 0.057; with HCT116, 1.11 ± 0.11; in the assay with SW480 [2] it was 1.02 ± 0.028. In addition, the “TCF/Wnt firefly luciferase reporter signal” value in the assay on DLD1 [3] was 0.855 ± 0.044; in the assay with SW480 [4], 0.972 ± 0.036.

Regarding `Nc1ccc(S(=O)(=O)NC(=O)c2ccccc2)cc1`, the results for the cell viability in the assay on DLD1 [1], in the assay on HCT116 and in the assay with SW480 [2] were 1.07 ± 0.12, 0.954 ± 0.12 and 1.11 ± 0.064, respectively. Also, the “TCF/Wnt firefly luciferase reporter signal” value in the assay with DLD1 [3] was determined as 0.875 ± 0.15; with SW480 [4], 1.02 ± 0.014.

For `COC(=O)C[C@H]1C(C)(C)[C@@H](OC(C)=O)[C@@H]2CC3C4CC(=O)O[C@@H](c5ccoc5)[C@]4(C)CCC3[C@@]1(C)C2=O` (stereo not given in full), the cell viability stood at 1.05 ± 0.042 in the assay with DLD1 [1], 0.946 ± 0.011 in the assay with HCT116 and 1.015 ± 0.0071 with SW480 [2]. The entries for the “TCF/Wnt firefly luciferase reporter signal” value with DLD1 [3] and in the assay with SW480 [4] were 0.966 ± 0.1 and 1.005 ± 0.0071, respectively.

As for `Cc1ccc2c(c1)CC[C@H]1CC(=O)CC[C@]21C`, the results for the cell viability in the assay on DLD1 [1], with HCT116 and in the assay on SW480 [2] were 1.03 ± 0.035, 1.05 ± 0.097 and 0.9365 ± 0.0021, respectively. The figures for the “TCF/Wnt firefly luciferase reporter signal” value in the assay on DLD1 [3] and in the assay on SW480 [4] were 0.941 ± 0.13 and 0.957 ± 0.0028, respectively.

For `Cc1ccsc1/C=C/C1=NCCCN1C`, the cell viability in the assay with DLD1 [1] was determined as 0.843 ± 0.058; in the assay with HCT116 it was 0.864 ± 0.044; in the assay on SW480 [2], 0.9765 ± 0.00071. In addition, the “TCF/Wnt firefly luciferase reporter signal” value in the assay on DLD1 [3] was determined as 1.04 ± 0.021; in the assay on SW480 [4], 1 ± 0.083.

Regarding `COc1ccccc1OCC(O)CO` (stereo not given), the cell viability with DLD1 [1] was found to be 0.953 ± 0.015; in the assay with HCT116, 1.08 ± 0.05; in the assay on SW480 [2] it was 1.03 ± 0.052. Besides, the “TCF/Wnt firefly luciferase reporter signal” value with DLD1 [3] was 1.09 ± 0.028; in the assay with SW480 [4], 1.01 ± 0.095.

On to `CC(C)CCC[C@@H](C)[C@H]1CC[C@H]2[C@@H]3CC[C@@H]4C[C@H](O)CC[C@]4(C)[C@H]3CC[C@]12C`, for which the cell viability in the assay on DLD1 [1] came to 1.06 ± 0.028; in the assay with HCT116 it was 1.01 ± 0.033; in the assay on SW480 [2] it was 1.02 ± 0.076. The “TCF/Wnt firefly luciferase reporter signal” value in the assay with DLD1 [3] came to 0.985 ± 0.036; in the assay with SW480 [4] it was 1.03 ± 0.07.

With `CCN1CCN(c2cc3c(cc2F)c(=O)c(C(=O)O)cn3C2CC2)CC1`, the results for the cell viability with DLD1 [1], in the assay on HCT116 and in the assay with SW480 [2] were 1.01 ± 0.05, 0.907 ± 0.038 and 0.921 ± 0.03, respectively. The “TCF/Wnt firefly luciferase reporter signal” value is 1.05 ± 0.074 in the assay on DLD1 [3] and 0.9395 ± 0.005 in the assay with SW480 [4].

As for `COc1cc2nc(N3CCN(C(=O)c4ccco4)CC3)nc(N)c2cc1OC`, the cell viability in the assay with DLD1 [1] is 1.01 ± 0.097; in the assay on HCT116 it was 1.02 ± 0.036; in the assay on SW480 [2] it was 1.01 ± 0.018. Moreover, the “TCF/Wnt firefly luciferase reporter signal” value with DLD1 [3] was 1.11 ± 0.014; in the assay with SW480 [4] it was 1.09 ± 0.028.

`Oc1cc(O)c2c(c1)O[C@H](c1cc(O)c(O)c(O)c1)[C@H](O)C2`: the values for the cell viability in the assay with DLD1 [1], with HCT116 and in the assay on SW480 [2] were 0.94 ± 0.059, 0.897 ± 0.19 and 0.973 ± 0.024, respectively. The “TCF/Wnt firefly luciferase reporter signal” value with DLD1 [3] is 0.925 ± 0.024; with SW480 [4] it was 1.07.

As to `NC(=O)N(CCc1ccccc1)CCc1ccccc1` [N, N-Bis(2-phenylethyl)urea], the figures for the cell viability in the assay with DLD1 [1], in the assay with HCT116 and with SW480 [2] were 1.08 ± 0.085, 1.01 ± 0.014 and 1.06 ± 0.021, respectively. Also, the “TCF/Wnt firefly luciferase reporter signal” value in the assay with DLD1 [3] came out at 1.03 ± 0.028; in the assay on SW480 [4], 0.946 ± 0.077.

For the compound `O=C(O)Cc1ccccc1Nc1c(Cl)cccc1Cl`, the cell viability was 0.955 ± 0.078 in the assay with DLD1 [1], 0.938 ± 0.037 in the assay with HCT116 and 0.96 ± 0.032 in the assay on SW480 [2]. In addition, the “TCF/Wnt firefly luciferase reporter signal” value in the assay with DLD1 [3] is 0.95 ± 0.05; in the assay with SW480 [4], 0.848 ± 0.13.

On to `CCOC(=O)C(=O)C1(C(=O)OCC)Oc2cc(OC)cc(OC)c2C(=O)C1c1ccccc1` (stereo not given), for which the values for the cell viability with DLD1 [1], in the assay on HCT116 and with SW480 [2] were 0.978 ± 0.03, 0.951 ± 0.23 and 1.01 ± 0.13, respectively. The “TCF/Wnt firefly luciferase reporter signal” value in the assay with DLD1 [3] was determined as 0.939 ± 0.083; with SW480 [4], 1.02 ± 0.069.

Consider `CC(=O)C[C@@H]1C[C@H](O)c2c(O)cccc2C1=O` [Bhimanone], for which the cell viability in the assay with DLD1 [1] was determined as 1.06 ± 0.035; in the assay with HCT116 it was 1.03 ± 0.035; with SW480 [2], 1.05 ± 0.14. Besides, the “TCF/Wnt firefly luciferase reporter signal” value is 1.11 ± 0.035 with DLD1 [3] and 1.12 ± 0.057 in the assay on SW480 [4].

With `CN(C)C(=N)NC(=N)N`, the figures for the cell viability with DLD1 [1], in the assay with HCT116 and with SW480 [2] were 0.966 ± 0.076, 1.003 ± 0.0099 and 1.01 ± 0.025, respectively. In addition, the “TCF/Wnt firefly luciferase reporter signal” value is 1.03 ± 0.13 with DLD1 [3] and 1 ± 0.054 in the assay on SW480 [4].

Consider `CC1NC(=O)CNC1=O` (stereo not given) [cyclo(alanylglycyl)], for which the cell viability worked out at 0.883 ± 0.05 with DLD1 [1], 0.918 ± 0.051 in the assay on HCT116 and 0.925 ± 0.054 in the assay with SW480 [2]. The “TCF/Wnt firefly luciferase reporter signal” value in the assay with DLD1 [3] turned out to be 0.947 ± 0.012; in the assay with SW480 [4], 1 ± 0.1.

As for `C=C1C(N)CC2CC1C2(C)C` (stereo not drawn) [3-AMINO-beta-PINENE], the cell viability came out at 0.974 ± 0.093 in the assay on DLD1 [1], 0.9965 ± 0.005 in the assay on HCT116 and 0.918 ± 0.024 with SW480 [2]. Moreover, the entries for the “TCF/Wnt firefly luciferase reporter signal” value in the assay with DLD1 [3] and in the assay on SW480 [4] were 0.893 ± 0.0071 and 0.888 ± 0.016, respectively.

For `CC(C)=CCC[C@@H](C)[C@H]1CC[C@@]2(C)C3=C(CC[C@]12C)[C@@]1(C)CC[C@H](O)C(C)(C)[C@@H]1CC3`, the cell viability is 1 ± 0.029 in the assay on DLD1 [1], 1.01 ± 0.12 in the assay on HCT116 and 0.994 ± 0.0085 in the assay on SW480 [2]. For the same compound, the “TCF/Wnt firefly luciferase reporter signal” value with DLD1 [3] came out at 0.952 ± 0.023; in the assay on SW480 [4], 0.83 ± 0.05.

Take `CC1(C)[C@@H](O[C@H]2O[C@H](C(=O)O)[C@@H](O)[C@H](O)[C@H]2O[C@@H]2O[C@H](C(=O)O)[C@@H](O)[C@H](O)[C@H]2O)CC[C@]2(C)[C@H]3C(=O)C=C4[C@@H]5C[C@@](C)(C(=O)O)CC[C@]5(C)CC[C@@]4(C)[C@]3(C)CC[C@@H]12`: the figures for the cell viability in the assay on DLD1 [1], in the assay on HCT116 and in the assay on SW480 [2] were 1.04 ± 0.042, 1.14 and 1.02 ± 0.03, respectively. The “TCF/Wnt firefly luciferase reporter signal” value in the assay with DLD1 [3] turned out to be 1.22 ± 0.13; with SW480 [4] it was 1.16 ± 0.092.

In the case of `O=c1c(-c2ccc(O)cc2)coc2cc(O)cc(O)c12` [Genistein (Biofocus)], the cell viability with DLD1 [1] came to 1.05 ± 0.078; with HCT116, 1.04 ± 0.09; in the assay on SW480 [2] it was 1.08 ± 0.099. In addition, the “TCF/Wnt firefly luciferase reporter signal” value is 1.21 ± 0.15 with DLD1 [3] and 1.06 ± 0.021 in the assay with SW480 [4].

For `C#CCN(C)Cc1ccccc1`, the cell viability in the assay on DLD1 [1] was 0.947 ± 0.053; in the assay on HCT116 it was 1.08 ± 0.042; in the assay with SW480 [2], 0.943 ± 0.0099. Also, the “TCF/Wnt firefly luciferase reporter signal” value in the assay on DLD1 [3] is 1.14 ± 0.014; in the assay on SW480 [4], 1.03 ± 0.05.

Turning to `Nc1ccccc1C(=O)CC(N)C(=O)O` (stereo not given), the cell viability in the assay on DLD1 [1] amounted to 1.01; with HCT116, 1.05 ± 0.1; with SW480 [2], 0.994 ± 0.023. The “TCF/Wnt firefly luciferase reporter signal” value in the assay on DLD1 [3] turned out to be 1.31 ± 0.05; in the assay with SW480 [4], 1.08 ± 0.014.

Source of the values: the supplement of paper PMC6522484.
